Source: PubChem BioAssay
A350 autofl – qHTS Assay for Spectroscopic Profiling in A350 Spectral Region; Compound autofluorescence, 340/450 nm, Alexa 350 dye-equivalents; active compounds read high; max dye-equivalent concentration, M; 59,000 compounds, 11% hits; in the data active = max dye-equivalent concentration above about 10 nM; inconclusive = mostly about 1.1 nM to 9.6 nM
AID923 – qHTS Assay for Allosteric/Competitive Inhibitors of Caspase-1: Spectroscopic Profiling in AFC Spectral Region. compound fluorescence, AFC spectral region (405/520 nm). Potency, µM (highest dose often 57.5 µM), inactives show at the top dose fluorescence increase, hits mostly activators. 75,000 compounds, 1.1% hits; note: potency is the fitted concentration of half-maximal effect; 0% is about no effect
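Compound autofluorescence profiled at 405 nm ex/520 nm em during kinetic caspase 1 run (50 nM enzyme, 5 uM Ac-WEHD-AFC, HEPES pH 7.5, 10 mM DTT). Titration up to 57 uM; baseline from regression intercept, normalized to AFC standard curve.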
HSD17B inhib – qHTS Assay for Inhibitors of HSD17B4, hydroxysteroid (17-beta) dehydrogenase 4; 3-hydroxyacyl-CoA dehydrogenase type-2 (Homo sapiens), Q99714; recombinant HSD17B10, NADH fluorescence kinetic; Potency, µM (top dose mostly 57.1 µM), for inactives: at the top dose activity change, negative = inhibition, hits mostly inhibitors; 75,000 compounds, 7.6% hits;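 note: the protocol describes HADH2 (HSD17B10) and not the HSD17B4 of the title; potency is the fitted concentration of half-maximal effect; % is set by controls: 0 for no effect and ±100 for the full control effect; nearly all actives have a fitted effect of over 70% in size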
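Activity followed as NADH fluorescence increase (ex 360, em 450 nm) every 30 seconds for 4 min, using final 90 uM beta-hydroxybutyryl CoA and 1 mM NAD+. Recombinant His-tagged enzyme, 20 nM, pH 9.0 Tris buffer, 15 min compound preincubation.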
HADH2 inhib – qHTS Assay for Inhibitors of HADH2 (Hydroxyacyl-Coenzyme A Dehydrogenase, Type II); Potency, µM (titrated, usually from 57.1 µM), inactives show top-dose activity change, negative = inhibition, actives largely listed as inhibitors; 3-hydroxyacyl-CoA dehydrogenase type-2 (Homo sapiens), Q99714; recombinant HADH2, NADH fluorescence, beta-hydroxybutyryl-CoA; 73,000 compounds, 3.4% hits; note: potency is the fitted concentration of half-maximal effect; % is set by controls: 0 for no effect and ±100 for the full control effect; nearly all actives have a fitted effect of over 60% in size
Target sequence (Q99714 whole entry, looked up, one chain of several): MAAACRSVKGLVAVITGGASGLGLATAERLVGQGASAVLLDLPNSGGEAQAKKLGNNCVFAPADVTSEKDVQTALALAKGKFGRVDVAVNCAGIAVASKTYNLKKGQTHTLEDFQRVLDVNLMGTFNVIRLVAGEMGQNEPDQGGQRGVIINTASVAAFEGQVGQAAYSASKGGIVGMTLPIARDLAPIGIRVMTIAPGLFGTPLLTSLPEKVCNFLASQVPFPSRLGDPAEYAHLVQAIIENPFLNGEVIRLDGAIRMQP
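Activity measured as NADH fluorescence gain (360/450 nm), taken as the change between first and last reads of a 4-min kinetic run. Conditions: pH 9.0 Tris buffer, 20 nM E. coli-expressed His-tagged enzyme, 1 mM NAD+, 90 uM beta-hydroxybutyryl-CoA; 15-min compound preincubation.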
CRE Fsk mod – Cell signaling CRE-BLA (Fsk stim) | CHO CRE-bla reporter (cAMP response element driving beta-lactamase), forskolin EC10, beta-lactamase ratio | Potency, µM (highest dose often 38.2 µM), for inactives: at the top dose activity change, negative = inhibition, usual class: activators | 71,000 compounds, 2.5% hits | AID 662, 2007; active = well fitted activation curve with a large enough effect in the signal ratio, with a control signal flat, not every such curve was filed as active; inconclusive = small, poorly fitted or top-dose-only effect, or effect the other way, or a change in a side signal; the % refers to the signal ratio; note: potency is the fitted concentration of half-maximal effect; % of control where 0% means no effect
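Modulation of forskolin signalling: compounds in titration series added with EC10 NKH 477 to CHO cells carrying a CRE-driven beta-lactamase reporter, 3 h, 37C. CCF4 FRET ratio (460/530 nm, ex 405 nm) gives %activity and AC50.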
4MU fluor – qHTS Assay for Spectroscopic Profiling in 4-MU Spectral Region. AID 589, 2007. 59,000 compounds, 11% hits. compound autofluorescence, 340/450 nm, 4-MU equivalents; active compounds read high. max dye-equivalent concentration, M; in the data active = max dye-equivalent concentration above about 10 nM; inconclusive = mostly about 1.1 nM to 9.6 nM
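Intrinsic fluorescence at 340/450 nm (ex/em) was read after 15 min at room temperature in pH 8.0, 100 mM Tris. Each compound concentration expressed as 4-MU-equivalent concentration from a six-point 4-MU standard series on each plate.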
CHO via 24h – Cell Viability - CRE-beta lactamase CHO cell - 24 hr assay. shares compounds with CRE Fsk mod. CRE-bla CHO viability, ATP luminescence, 24 h. activity, negative = viability loss, % at 46.1 µM. 120 tested, under 10 active
CHO via 40h – Cell Viability - CRE-beta lactamase CHO cell - 40 hr assay; shares compounds with CRE Fsk mod; CRE-bla CHO viability, ATP luminescence, 40 h; Potency, µM, for inactives: max response, most hits filed as inhibitors; 120 tested, under 10 active; AID 906, 2007
CREB luc CRC – Confirmation Concentration-Response Assay for Cell signaling CRE-BLA (Fsk stim) - HEK293 CREB Luciferase; Potency, µM (titrated, usually from 38.3 µM), inactives show top-dose activity, positive = activation, usual class: activators; shares compounds with CRE Fsk mod; AID 907, 2007; 120 compounds, 80% hits; HEK293 CRE-luc2P, NKH477 EC10 potentiation, luminescence, 4 h
* = called active by the depositor; i = inactive; ? = inconclusive; . = no result shown; [ ] = another dose, or the depositor's remark. In the library only some 14% were active in any assay of this set; here they are far more common. Unless noted, calls come from the whole dose curve; as a rule, active = well fitted curve in the direction sought with a large enough effect; inconclusive = small, poorly fitted or top-dose-only effect, or another doubt; inactive = no such curve, though single readings can be large; an effect the other way counts as inactive or inconclusive.

SMILES | A350 autofl | AID923 | HSD17B inhib | HADH2 inhib | CRE Fsk mod | 4MU fluor | CHO via 24h | CHO via 40h | CREB luc CRC
COC(=O)c1ccc(CSc2ccc3nnc(-c4cccc(F)c4)n3n2)o1 | . | -2% | ? | ? | 7.9µM* | . | -14 | -18% | 13µM*
O=C(Nc1ccccc1)Nc1ccccn1 | i | 1% | 1% | -4% | ? | i | . | . | .
Cn1c(C(=O)NCCCN2CCCC2=O)cc2c(=O)n(C)c3ccccc3c21 | . | 0% | ? | -24% | 4µM* | . | -8 | -21% | 13µM*
CN(Cc1ccccc1)c1nc2c(c(=O)[nH]c(=O)n2C)n1Cc1ccccc1 | i | -1% | -3% | 11% | ? | i | . | . | .
COc1ccc(C)cc1NC(=O)CSc1nnc(COc2ccc(Cl)cc2)n1Cc1ccco1 | i | 0% | -13% | -5% | ? | i | . | . | .
CCCN(CCC)CCNC(=O)c1cc2c(=O)n(C)c3ccccc3c2n1C | . | 5% | 32µM* | -9% | 19% | . | -10 | -11% | 13µM*
CC1(C)[C@@H](CC(=O)O)CCC[C@@H]1CC(=O)O | i | 1%[11.5 µM] | 5%[11.4 µM] | -1%[11.4 µM] | 4%[7.6 µM] | i | . | . | .
Cc1ccc2[nH]c(=O)c(CN(CCc3ccccc3)C(=O)N3CCOCC3)cc2c1 | ? | -3% | -23% | 5% | -2% | ? | . | . | .
O=c1[nH]c(CN2CCN(c3ccccc3)CC2)nc2ccccc12 | ? | -1% | -18% | 15% | ? | ? | . | . | .
